Among the test systems are HCT-15 colon; HT29 colon; SNB-75 CNS; U251 CNS; PC-3 prostate; SK-MEL-5 melanoma; UACC-62 melanoma; LOX IMVI melanoma; SK-MEL-28 melanoma; SK-MEL-2 melanoma; EKVX NSCLC; SN12C renal; UO-31 renal; TK-10 renal; ACHN renal; CAKI-1 renal; A498 renal; CCRF-CEM leukemia; MOLT-4 leukemia.
Experiment in all cases: NCI-60 one-dose screen, 48 h (100 = growth as untreated, 0 = no growth, -100 = all killed)
Settings in all cases: 10 µM unless noted

This is part of a sample that, as a whole, favours compounds with a hit. Of some 83,000 tested, about 20% had one in any assay.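 48-hour exposure, single concentration, 96-well plates; percent growth endpoint where 0 means no net growth. Active: below 10.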 Unmarked numbers belong to inactive results. The source made the active and inactive calls.

Experimental findings from PubChem BioAssay (NCI) are described below.

Turning to `O=c1cc(-c2ccccc2)[nH]c2ccccc12`, the growth with HCT-15 colon is 17.5%; with HT29 colon it was 15.3%; in the assay on SNB-75 CNS it was 30%; with U251 CNS it was 27.2%; in the assay with PC-3 prostate, 27.1%; in the assay on SK-MEL-5 melanoma, 29.4%. The growth with UACC-62 melanoma was 64.5%; in the assay on LOX IMVI melanoma it was 57.7%; with SK-MEL-28 melanoma it was 62.4%; with SK-MEL-2 melanoma, 55.8%; in the assay with EKVX NSCLC, 50.5%; in the assay on SN12C renal, 91.6%. For the same compound, the growth in the assay with UO-31 renal is 46.6%; in the assay on TK-10 renal, 11.4%; with ACHN renal it was 48.8%; with CAKI-1 renal, 47.4%; in the assay with A498 renal it was 47.6%; in the assay with CCRF-CEM leukemia, 15.2%. The growth in the assay with MOLT-4 leukemia was 32%.

In the case of `COc1ccc(OCC(=O)Nc2ccc(-c3nc4ccccc4s3)cc2C)cc1`, the growth in the assay with HCT-15 colon was 85.9%; in the assay with HT29 colon it was 91.7%; in the assay with SNB-75 CNS it was 83.4%; with U251 CNS, 96.2%; in the assay on PC-3 prostate it was 75.9%; with SK-MEL-5 melanoma, 70.8%. Besides, the growth with UACC-62 melanoma is 83.2%; in the assay on LOX IMVI melanoma, 89%; with SK-MEL-28 melanoma, 107%; with SK-MEL-2 melanoma, 94.1%; with EKVX NSCLC, 65%; with SN12C renal, 88.8%. Besides, the growth in the assay with UO-31 renal was 44.7%; with TK-10 renal, 64.9%; in the assay with ACHN renal, 99.4%; with CAKI-1 renal, 78.4%; in the assay with A498 renal, 101%; in the assay with CCRF-CEM leukemia it was 89.6%. Further, the growth in the assay with MOLT-4 leukemia is 55.9%.

As to `COc1cc(-c2nc3ccccc3s2)ccc1NC(=O)COc1ccc(Cl)cc1`, the growth in the assay with HCT-15 colon is 85.8%; in the assay on HT29 colon, 34.9%; in the assay with SNB-75 CNS, 21.3%; in the assay with U251 CNS, 41.9%; in the assay on PC-3 prostate, 49.8%; with SK-MEL-5 melanoma, 73.7%. Moreover, the growth was 36.1% in the assay with UACC-62 melanoma; 64.7% with LOX IMVI melanoma; 58.6% in the assay on SK-MEL-28 melanoma; 78.5% in the assay on SK-MEL-2 melanoma; 57.4% in the assay on EKVX NSCLC; 58.6% in the assay on SN12C renal. Besides, the growth is 47.3% in the assay on UO-31 renal; 35.6% in the assay with TK-10 renal; 40% in the assay on ACHN renal; 6.38% (active) in the assay with CAKI-1 renal; 97.3% with A498 renal; 98.5% with CCRF-CEM leukemia. In the assay with MOLT-4 leukemia, the growth is 86%.

In the case of `CCCCN(CCCC)Cc1c(C)[nH]c2cc(OC)ccc2c1=O`, the growth in the assay with HCT-15 colon is 107%; with HT29 colon, 93.9%; in the assay on SNB-75 CNS, 89.5%; with U251 CNS, 98.5%; in the assay with PC-3 prostate it was 85.2%; in the assay with SK-MEL-5 melanoma, 101%. Also, the growth is 101% in the assay on UACC-62 melanoma; 97.1% with LOX IMVI melanoma; 112% in the assay with SK-MEL-28 melanoma; 110% in the assay on SK-MEL-2 melanoma; 104% with EKVX NSCLC; 104% in the assay with SN12C renal. Further, the growth in the assay on UO-31 renal is 81.2%; in the assay with TK-10 renal it was 104%; in the assay on ACHN renal it was 110%; with CAKI-1 renal, 99.1%; in the assay on A498 renal, 95.8%; in the assay with CCRF-CEM leukemia, 95.8%. Moreover, the growth in the assay on MOLT-4 leukemia was 90.9%.

Take `CNC(=O)c1cc(Oc2ccc3nc(NC(=O)Nc4ccc(CN5CCOCC5)c(C(F)(F)F)c4)sc3c2)ccn1`: the growth with HCT-15 colon is 24.5%; with HT29 colon, 45.3%; with SNB-75 CNS it was 59.4%; with U251 CNS, 22.2%; in the assay with PC-3 prostate, 8.35% (active); in the assay with SK-MEL-5 melanoma, -55.4% (active). The growth with UACC-62 melanoma was 0.564% (active); in the assay with LOX IMVI melanoma, 16.7%; in the assay on SK-MEL-28 melanoma it was 25.1%; in the assay with SK-MEL-2 melanoma it was 32.9%; with EKVX NSCLC, 25.4%; in the assay on SN12C renal, 27.8%. Further, the growth in the assay on UO-31 renal is 26.6%; in the assay with TK-10 renal it was 43.9%; in the assay on ACHN renal it was 16.2%; with CAKI-1 renal it was 19.4%; in the assay on A498 renal, 9.05% (active); in the assay with CCRF-CEM leukemia, 17.7%. The growth with MOLT-4 leukemia is 3.75% (active).

In the case of `C=C1CC[C@@H]2[C@](C)(COC(C)=O)[C@H](OC(C)=O)CC[C@@]2(C)[C@@H]1CC(NCc1ccc(F)cc1)C1=CCOC1=O` (stereo partly specified), the growth in the assay on HCT-15 colon is 37%; in the assay on HT29 colon, 21.3%; in the assay on SNB-75 CNS it was 58.1%; in the assay with U251 CNS, 48%; in the assay on PC-3 prostate it was 20.8%; in the assay with SK-MEL-5 melanoma, 11.8%. Further, the growth with UACC-62 melanoma is 32.2%; in the assay on LOX IMVI melanoma it was 9.33% (active); in the assay on SK-MEL-28 melanoma, 77.8%; with SK-MEL-2 melanoma it was 73.2%; in the assay with EKVX NSCLC, 50%; with SN12C renal, 46.2%. For the same compound, the growth in the assay with UO-31 renal is 31.3%; in the assay with TK-10 renal, 66.6%; with ACHN renal, 50.9%; in the assay with CAKI-1 renal it was 46%; with A498 renal, 51.7%; in the assay with CCRF-CEM leukemia, 9.18% (active). Besides, the growth in the assay with MOLT-4 leukemia is -0.37% (active).

Consider `O=C(O)c1cccc2c1-c1ccccc1C2=O`, for which the growth in the assay with HCT-15 colon is 95.7%; with HT29 colon, 103%; with SNB-75 CNS it was 86.8%; in the assay with U251 CNS, 95.7%; in the assay with PC-3 prostate, 94%; in the assay with SK-MEL-5 melanoma, 102%. Moreover, the growth was 90.1% in the assay with UACC-62 melanoma; 97.5% in the assay on LOX IMVI melanoma; 109% with SK-MEL-28 melanoma; 98.4% in the assay on SK-MEL-2 melanoma; 90.3% in the assay with EKVX NSCLC; 84.2% with SN12C renal. The growth is 94.3% with UO-31 renal; 91.1% in the assay with TK-10 renal; 94.4% in the assay on ACHN renal; 65.1% in the assay on CAKI-1 renal; 96.1% in the assay on A498 renal; 84.2% in the assay with CCRF-CEM leukemia. Also, in the assay on MOLT-4 leukemia, the growth was 99.4%.

Turning to `CCN(CC)CC(O)c1cc(-c2ccc(Cl)cc2)nc2c(C)c(Cl)ccc12` (stereo unspecified), the growth was -86.9% (active) in the assay with HCT-15 colon; -100% (active) with HT29 colon; -39.7% (active) in the assay on SNB-75 CNS; -93.5% (active) in the assay with U251 CNS; -68.4% (active) in the assay with PC-3 prostate; -96.6% (active) in the assay on SK-MEL-5 melanoma. The growth is -92.3% (active) with UACC-62 melanoma; -94.7% (active) in the assay on LOX IMVI melanoma; -85.5% (active) in the assay on SK-MEL-28 melanoma; -68.8% (active) with SK-MEL-2 melanoma; -63.1% (active) in the assay on EKVX NSCLC; -86.4% (active) with SN12C renal. For the same compound, the growth in the assay with UO-31 renal was -78.8% (active); in the assay on TK-10 renal it was -92.5% (active); in the assay with ACHN renal it was -93.2% (active); with CAKI-1 renal, -100% (active); with A498 renal, -36.4% (active); in the assay with CCRF-CEM leukemia, -37.4% (active). The growth in the assay with MOLT-4 leukemia is -72.4% (active).

Regarding `Clc1nc(Cl)c2c3c(sc2n1)CCCC3`, the growth with HCT-15 colon was 26.7%; in the assay on HT29 colon it was 11.3%; with SNB-75 CNS it was 89%; in the assay with U251 CNS, 49.7%; with PC-3 prostate, 63.8%; with SK-MEL-5 melanoma, 50.8%. Also, the growth in the assay with UACC-62 melanoma is 92.9%; in the assay with LOX IMVI melanoma, 13.4%; in the assay on SK-MEL-28 melanoma, 55.1%; in the assay with SK-MEL-2 melanoma, 20%; with EKVX NSCLC, 89.8%; in the assay on SN12C renal, 27.5%. Moreover, the growth is 65.6% with UO-31 renal; 91% with TK-10 renal; 45.1% with ACHN renal; 64.2% in the assay on CAKI-1 renal; 127% in the assay on A498 renal; 10.7% in the assay on CCRF-CEM leukemia. Moreover, the growth with MOLT-4 leukemia is -27.8% (active).
